Broadly, the AC50 is the concentration giving half of the maximal activity seen.

The structures appear in SMILES notation. Records with an inconclusive call do not appear. The source made the active and inactive calls. The calls were made as follows, unless noted: active = hit-call score of the fitted dose curve at least 0.9, where 1 is the maximum; inconclusive = response in the unintended direction; inactive = score below 0.9.

Among the data in PubChem BioAssay (EPA / NIEHS) are outcome and AC50 values, retold here.

Experiment [1] deals with Bile acid receptor (Homo sapiens) (UniProt Q96RI1). The experiment in a line: ATG_IR1_CIS: Attagene CIS-FACTORIAL HepG2 Assay for human Nuclear Receptor Subfamily 1 Group H Member 4 (NR1H4), IR1 submotif (AID 2282946; active = hit-call score of the fitted dose curve at least 0.9, where 1 is the maximum; inactive = score below 0.9). As to conditions: IR1 reporter transcription, actives raise or lower the signal. Summed up:
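HepG2 cells transiently transfected with multiplexed cis-element reporter units read endogenous transcription factor activity. After 24 h compound exposure, reporter mRNA was quantified by RT-PCR, fluorescent labelling, HpaI digestion and capillary electrophoresis; bidirectional fitting versus DMSO baseline.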

Experiment [2] in a line: ATG_PBREM_CIS: Attagene CIS-FACTORIAL HepG2 Assay for human Phenobarbital-responsive Enhancer Module (PBREM) (AID 2282955; active = hit-call score of the fitted dose curve at least 0.9, where 1 is the maximum; inactive = score below 0.9). As to conditions: HepG2 PBREM cis-reporter, Attagene multiplexed transcription; actives raise or lower the signal. Summed up:
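HepG2 cells transiently transfected with multiple cis-regulated reporter transcription units; endogenous factor activity at the PBREM element measured as reporter mRNA 24 h after dosing, via RT-PCR and capillary electrophoresis of fluorescent fragments; bidirectional fitting versus DMSO.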

The nature of experiment [3]: ATG_GAL4_TRANS: Attagene TRANS-FACTORIAL HepG2 Assay for GAL4 (Internal Marker) (AID 2282976). As to conditions: HepG2 Attagene TRANS GAL4 internal marker reporter. The procedure, abridged: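 First, HepG2 cells were transfected with reporter units under GAL4-UAS control. Next, they were treated with chemical for 24 h. Finally, RNA was reverse-transcribed, PCR-amplified, FAM-labelled and resolved by capillary electrophoresis, with induction scored against DMSO.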

The target in experiment [4] is Oxysterols receptor LXR-alpha (Homo sapiens) (UniProt Q13133). The experiment is described as follows: ATG_LXRa_TRANS: Attagene TRANS-FACTORIAL HepG2 Assay for human Liver X Receptor alpha (LXRa) (AID 2282980). As to conditions: HepG2 Attagene TRANS reporter, LXRa transactivation. Summed up: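 Transfect HepG2 with GAL4-UAS multiplex reporter constructs (TRANS format, chimeric receptor-GAL4); treat 24 h; extract RNA, reverse-transcribe, PCR-amplify, FAM-label, HpaI-digest; resolve fragments by capillary electrophoresis. Upward response vs DMSO.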

The target of experiment [5] is human Peroxisome Proliferator-activated Receptor alpha (PPARa), PPARA (gene 5465) (UniProt Q07869). The experiment in a line: ATG_PPARa_TRANS: Attagene TRANS-FACTORIAL HepG2 Assay for human Peroxisome Proliferator-activated Receptor alpha (PPARa) (AID 2283001). Summed up: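 Reporter transcripts quantified by RT-PCR plus capillary electrophoresis after 24 h treatment, fitted upward relative to DMSO. Cells: human HepG2 transiently carrying multiple GAL4-UAS reporter units driven by NR-Gal4 chimeras.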

Experiment [6] has as its target human RAR-related Orphan Receptor beta (RORb), RORB (gene 6096) (UniProt Q92753). The experiment in a line: ATG_RORb_TRANS: Attagene TRANS-FACTORIAL HepG2 Assay for human RAR-related Orphan Receptor beta (RORb) (AID 2283010). The procedure, abridged:
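Transfect HepG2 with multiple GAL4-UAS reporter transcription units; dose chemicals for 24 h; isolate RNA, reverse-transcribe and PCR-amplify reporter sequences; label, digest and resolve fragments by capillary electrophoresis; fit increases relative to DMSO.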

Experiment [7] addresses human Thyroid Receptor alpha (THRa1), THRA (gene 7067) (UniProt P10827). The experiment is described as follows: ATG_THRa1_TRANS: Attagene TRANS-FACTORIAL HepG2 Assay for human Thyroid Receptor alpha (THRa1) (AID 2283014). Summed up: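 Reporter transcript induction, read by capillary electrophoresis of 6-FAM-labelled RT-PCR products, reflects activity of a transfected THRa1-Gal4 fusion in HepG2 liver cells. Cells were dosed for 24 h; activity was fitted in the positive direction against DMSO.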

A short description of experiment [8]: CCTE_Harrill_HTTr_Apoptosis_MCF7: CCTE's 6-hour Apoptosis Assessment for the High-Throughput Transcriptomics (HTTr) Platform, in MCF-7 cells cultured in DMEM + 10% fetal bovine serum, Harrill Lab (AID 2284011; active = hit-call score of the fitted dose curve at least 0.9, where 1 is the maximum; inactive = score below 0.9). The procedure, abridged: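 MCF-7 (DMEM + 10% FBS), 384-well; 8-pt dilution series, 6 h chemical exposure; caspase-3/7 activation via CellEvent Caspase 3/7 Green, HCI; bidirectional fit vs DMSO.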

Experiment [9] addresses Glucocorticoid receptor (Homo sapiens) (UniProt P04150). The experiment is described as follows: ATG_GR_TRANS: Attagene TRANS-FACTORIAL HepG2 Assay for human Glucocorticoid Receptor (GR) (AID 2282978).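 Also: activators score as hits since higher reporter transcript over DMSO is fitted.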 To be noted: HepG2 Attagene TRANS GR reporter, mRNA transcription. The procedure, abridged: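 HepG2 cells transiently transfected with multiplexed reporter units in which chimeric NR-GAL4 proteins drive GAL4-UAS reporters; 24 h compound exposure. Reporter mRNA measured by RT-PCR, 6-FAM labelling, HpaI digestion and capillary electrophoresis; gain-of-signal fitted versus DMSO.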

In experiment [10] the target is Oxysterols receptor LXR-beta (Homo sapiens) (UniProt P55055). The experiment is described as follows: ATG_LXRb_TRANS: Attagene TRANS-FACTORIAL HepG2 Assay for human Liver X Receptor beta (LXRb) (AID 2282981). As to conditions: HepG2 Attagene TRANS GAL4-LXRb reporter, mRNA. The procedure, abridged:
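After 24 h chemical treatment of transfected HepG2 cells carrying exogenous NR-Gal4 chimeras, reporter mRNA was quantified by fluorescent RT-PCR and capillary electrophoresis; activity taken as increase over DMSO controls.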

Experiment [11] can be described thus: ATG_M_32_TRANS: Attagene TRANS-FACTORIAL HepG2 Assay for M32 Transcription Factor (Internal Marker) (AID 2282984).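 Also: transcript level of a background control reporter unit measured by RT-PCR and capillary electrophoresis.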 As to conditions: HepG2 Attagene TRANS M32 internal marker reporter. The procedure, abridged:
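Internal background reporter in transfected HepG2: after 24 h chemical exposure, RNA reverse-transcribed, reporter cDNA amplified, fluorescently labelled and HpaI-cut, then sized by capillary electrophoresis. Gain of signal fitted against DMSO control.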

The target in experiment [12] is Nuclear receptor subfamily 4 group A member 2 (Homo sapiens) (UniProt P43354). The experiment is described as follows: ATG_NURR1_TRANS: Attagene TRANS-FACTORIAL HepG2 Assay for human Nuclear Receptor Related Protein 1 (NURR1) (AID 2282985). As to conditions: HepG2 Attagene TRANS reporter, mRNA readout. The procedure, abridged: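 Reporter transcript induction, measured by RT-PCR with fluorescent labelling, HpaI digestion and capillary electrophoresis, after 24 hr dosing of human HepG2 cells transiently expressing an exogenous NR-Gal4 fusion with GAL4-UAS-driven reporters; DMSO as baseline.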

The target in experiment [13] is human Peroxisome Proliferator-activated Receptor delta (PPARd), PPARD (gene 5467) (UniProt Q03181). The experiment in a line: ATG_PPARd_TRANS: Attagene TRANS-FACTORIAL HepG2 Assay for human Peroxisome Proliferator-activated Receptor delta (PPARd) (AID 2283002). Summed up:
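Read-out is induced reporter mRNA, quantified by RT-PCR with fluorescent labelling and capillary electrophoresis after 24 h dosing. Cells are HepG2 transiently carrying multiple GAL4-UAS reporter units driven by exogenous NR-GAL4 chimeras; DMSO serves as baseline.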

Experiment [14] addresses human Vitamin D Receptor (VDR), VDR (gene 7421) (UniProt P11473). The experiment is described as follows: ATG_VDR_TRANS: Attagene TRANS-FACTORIAL HepG2 Assay for human Vitamin D Receptor (VDR) (AID 2283022). Summed up:
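Steps: transfect HepG2 with GAL4-UAS-driven reporter constructs; dose compounds 24 h; isolate RNA, reverse-transcribe, PCR-amplify with 6-FAM-labelled primer extension and HpaI digestion; quantify fragments by capillary electrophoresis relative to DMSO.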

The nature of experiment [15]: TOX21_p53_BLA_p4_viability: Viability Assessment in the Tox21 HCT-116 p53 Agonism Beta-lactamase Assay, Phase 4 (AID 2283597).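 Also: hits lower the luminescence signal meaning cytotoxicity.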 The procedure, abridged:
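Readout: ATP luminescence (CellTiter-Glo), measured 30 min after reagent addition at RT. The reagent followed a 2 h CCF4-AM incubation, and the cells had been exposed to compound for 16 h at 37C.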

Experiment [16] has as its target Nuclear receptor subfamily 1 group I member 3 (Homo sapiens) (UniProt Q14994). The experiment in a line: ATG_CAR_TRANS: Attagene TRANS-FACTORIAL HepG2 Assay for human Constitutive Androstane Receptor (CAR) (AID 2282969).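 Also: activators raise reporter mRNA above DMSO so AC50 marks induction.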 To be noted: HepG2 Attagene TRANS-FACTORIAL CAR reporter. Summed up:
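Signal is reporter mRNA induction relative to DMSO, measured 24 h after dosing by RT-PCR with fluorescent primer extension and capillary electrophoresis. Human HepG2 liver cells carried transiently transfected chimeric NR-Gal4/GAL4-UAS reporter constructs.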

A short description of experiment [17]: TOX21_p53_BLA_p3_viability: Viability Assessment in the Tox21 HCT-116 p53 Agonism Beta-lactamase Assay, Phase 3 (AID 2283593).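 Also: cells exposed to compound for 16 h before reading.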 Summed up:
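Cellular ATP was quantified by CellTiter-Glo luminescence, read after 30 min at room temperature. Beforehand, HCT116 cells (4000/well) received compound 5 h post-seeding, 217-fold diluted from DMSO, then incubated 16 h at 37C.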

The target of experiment [18] is Retinoic acid receptor alpha (Homo sapiens) (UniProt P10276). The experiment in a line: ATG_DR5_RAR_CIS: Attagene CIS-FACTORIAL HepG2 Assay for human Retinoic Acid Receptor Alpha (RARE), DR5 submotif (AID 2282934; active = hit-call score of the fitted dose curve at least 0.9, where 1 is the maximum; inactive = score below 0.9). To be noted: HepG2 Attagene cis-factorial RARE DR5 reporter, mRNA; actives raise or lower the signal. The procedure, abridged:
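Reporter transcripts from a DR5-regulated unit, measured via RT-PCR plus capillary electrophoresis, reflect endogenous RAR activity in transiently transfected human HepG2 liver cells. Exposure lasted 24 h; gain or loss of signal scored against DMSO.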

Experiment [19] deals with Peroxisome proliferator-activated receptor gamma (Homo sapiens) (UniProt P37231). The experiment is described as follows: ATG_PPARg_TRANS: Attagene TRANS-FACTORIAL HepG2 Assay for human Peroxisome Proliferator-activated Receptor-gamma (PPARg) (AID 2283007). Summed up:
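HepG2 cells transiently transfected with multiplexed GAL4-UAS reporter units and exogenous chimeric NR-Gal4 proteins; reporter mRNA quantified after 24 h compound exposure by RT-PCR, fluorescent labelling, HpaI digestion and capillary electrophoresis; gain-of-signal fitted versus DMSO baseline.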

Experiment [20] can be described thus: TOX21_p53_BLA_p2_viability: Viability Assessment in the Tox21 HCT-116 p53 Agonism Beta-lactamase Assay, Phase 2 (AID 2283591).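 Also: compound exposure lasted 16 h at 37 °C; actives lower the ATP signal meaning cytotoxicity.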 The procedure, abridged:
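Cytotoxicity readout: CellTiter-Glo ATP luminescence, 30 min at room temperature, after the beta-lactamase read. Cells were HCT116 exposed 16 h at 37C to compounds pin-transferred at 217-fold dilution from DMSO stocks.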

Sequence of human RAR-related Orphan Receptor beta (RORb), RORB (gene 6096) (Q92753 whole entry, looked up, the tested form may be a part): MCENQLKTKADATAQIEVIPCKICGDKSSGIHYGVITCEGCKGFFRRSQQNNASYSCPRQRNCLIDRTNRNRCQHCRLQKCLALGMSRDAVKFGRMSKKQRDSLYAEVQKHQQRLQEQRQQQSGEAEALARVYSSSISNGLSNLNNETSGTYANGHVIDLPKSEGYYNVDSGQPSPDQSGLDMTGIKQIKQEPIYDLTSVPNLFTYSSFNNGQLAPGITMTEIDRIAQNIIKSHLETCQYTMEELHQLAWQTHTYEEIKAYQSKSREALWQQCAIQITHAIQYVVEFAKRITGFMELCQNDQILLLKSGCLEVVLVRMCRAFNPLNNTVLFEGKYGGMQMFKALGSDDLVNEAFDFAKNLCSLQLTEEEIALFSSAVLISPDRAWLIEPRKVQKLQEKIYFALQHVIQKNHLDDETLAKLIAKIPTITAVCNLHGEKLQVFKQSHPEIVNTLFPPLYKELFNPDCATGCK
Sequence of human Thyroid Receptor alpha (THRa1), THRA (gene 7067) (P10827 whole entry, looked up, the tested form may be a part): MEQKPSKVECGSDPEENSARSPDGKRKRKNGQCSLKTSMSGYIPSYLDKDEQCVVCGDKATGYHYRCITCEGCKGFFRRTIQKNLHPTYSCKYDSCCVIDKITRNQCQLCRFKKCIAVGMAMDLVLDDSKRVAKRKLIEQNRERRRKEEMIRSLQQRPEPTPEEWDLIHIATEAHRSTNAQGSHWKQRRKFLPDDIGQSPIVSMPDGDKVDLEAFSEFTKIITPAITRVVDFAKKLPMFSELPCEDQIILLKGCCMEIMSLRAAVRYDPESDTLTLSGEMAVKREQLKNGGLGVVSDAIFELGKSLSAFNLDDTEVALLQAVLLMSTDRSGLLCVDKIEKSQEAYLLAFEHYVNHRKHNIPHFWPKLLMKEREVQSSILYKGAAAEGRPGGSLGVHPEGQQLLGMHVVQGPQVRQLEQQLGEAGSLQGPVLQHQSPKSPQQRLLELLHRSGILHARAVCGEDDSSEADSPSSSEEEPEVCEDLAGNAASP
Sequence of Bile acid receptor (Homo sapiens) (Q96RI1 whole entry, looked up): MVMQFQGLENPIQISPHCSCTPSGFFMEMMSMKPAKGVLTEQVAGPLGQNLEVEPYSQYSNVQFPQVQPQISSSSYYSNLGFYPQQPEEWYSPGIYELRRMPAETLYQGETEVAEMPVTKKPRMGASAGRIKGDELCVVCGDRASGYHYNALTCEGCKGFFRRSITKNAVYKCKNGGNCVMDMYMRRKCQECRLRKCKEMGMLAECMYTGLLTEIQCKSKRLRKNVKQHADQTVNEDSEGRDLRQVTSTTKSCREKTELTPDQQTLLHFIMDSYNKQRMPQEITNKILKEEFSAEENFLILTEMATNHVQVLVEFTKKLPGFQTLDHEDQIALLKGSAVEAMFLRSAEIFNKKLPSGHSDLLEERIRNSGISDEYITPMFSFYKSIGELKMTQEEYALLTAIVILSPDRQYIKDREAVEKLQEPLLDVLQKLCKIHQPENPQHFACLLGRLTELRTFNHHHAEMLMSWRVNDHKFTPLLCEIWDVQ
Sequence of Nuclear receptor subfamily 1 group I member 3 (Homo sapiens) (Q14994 whole entry, looked up, the tested form may be a part): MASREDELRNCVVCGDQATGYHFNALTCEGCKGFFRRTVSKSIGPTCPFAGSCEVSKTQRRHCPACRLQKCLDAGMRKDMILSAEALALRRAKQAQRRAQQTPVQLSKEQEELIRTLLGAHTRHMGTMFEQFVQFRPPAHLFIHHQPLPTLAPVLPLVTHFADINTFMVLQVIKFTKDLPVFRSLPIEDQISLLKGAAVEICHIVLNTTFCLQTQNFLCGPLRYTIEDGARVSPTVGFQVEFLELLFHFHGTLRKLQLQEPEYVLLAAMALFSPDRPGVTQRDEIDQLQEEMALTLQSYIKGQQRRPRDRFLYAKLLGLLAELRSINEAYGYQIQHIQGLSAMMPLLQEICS
Sequence of Nuclear receptor subfamily 4 group A member 2 (Homo sapiens) (P43354 whole entry, looked up, the tested form may be a part): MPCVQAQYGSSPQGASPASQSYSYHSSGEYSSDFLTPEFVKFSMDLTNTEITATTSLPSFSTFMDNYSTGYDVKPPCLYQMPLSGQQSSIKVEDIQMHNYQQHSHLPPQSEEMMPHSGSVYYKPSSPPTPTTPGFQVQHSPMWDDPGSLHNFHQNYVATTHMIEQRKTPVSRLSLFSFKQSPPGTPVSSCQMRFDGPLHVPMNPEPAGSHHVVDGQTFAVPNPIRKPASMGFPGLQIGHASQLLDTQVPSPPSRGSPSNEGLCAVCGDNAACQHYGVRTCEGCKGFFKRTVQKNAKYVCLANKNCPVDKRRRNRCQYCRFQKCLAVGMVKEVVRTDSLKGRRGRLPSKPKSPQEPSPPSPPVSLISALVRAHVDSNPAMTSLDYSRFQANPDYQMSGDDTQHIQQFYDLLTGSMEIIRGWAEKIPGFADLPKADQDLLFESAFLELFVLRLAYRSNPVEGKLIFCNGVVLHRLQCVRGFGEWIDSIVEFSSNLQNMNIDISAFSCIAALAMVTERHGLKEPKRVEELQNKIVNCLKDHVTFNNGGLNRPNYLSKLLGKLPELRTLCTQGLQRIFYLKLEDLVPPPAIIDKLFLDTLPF
Sequence of human Peroxisome Proliferator-activated Receptor delta (PPARd), PPARD (gene 5467) (Q03181 whole entry, looked up, the tested form may be a part): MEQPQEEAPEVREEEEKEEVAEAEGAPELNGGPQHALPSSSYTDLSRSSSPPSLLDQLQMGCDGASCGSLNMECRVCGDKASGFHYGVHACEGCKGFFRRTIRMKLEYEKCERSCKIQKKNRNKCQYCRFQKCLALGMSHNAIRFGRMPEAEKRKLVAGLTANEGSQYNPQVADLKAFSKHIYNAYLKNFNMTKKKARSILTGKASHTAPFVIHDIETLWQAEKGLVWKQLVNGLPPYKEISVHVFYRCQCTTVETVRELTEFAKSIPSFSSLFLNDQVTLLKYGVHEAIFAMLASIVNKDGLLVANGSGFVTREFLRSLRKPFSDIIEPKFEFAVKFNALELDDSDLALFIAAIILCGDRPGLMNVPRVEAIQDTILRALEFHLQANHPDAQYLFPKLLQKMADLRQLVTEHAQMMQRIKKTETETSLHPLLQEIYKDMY
Sequence of Retinoic acid receptor alpha (Homo sapiens) (P10276 whole entry, looked up): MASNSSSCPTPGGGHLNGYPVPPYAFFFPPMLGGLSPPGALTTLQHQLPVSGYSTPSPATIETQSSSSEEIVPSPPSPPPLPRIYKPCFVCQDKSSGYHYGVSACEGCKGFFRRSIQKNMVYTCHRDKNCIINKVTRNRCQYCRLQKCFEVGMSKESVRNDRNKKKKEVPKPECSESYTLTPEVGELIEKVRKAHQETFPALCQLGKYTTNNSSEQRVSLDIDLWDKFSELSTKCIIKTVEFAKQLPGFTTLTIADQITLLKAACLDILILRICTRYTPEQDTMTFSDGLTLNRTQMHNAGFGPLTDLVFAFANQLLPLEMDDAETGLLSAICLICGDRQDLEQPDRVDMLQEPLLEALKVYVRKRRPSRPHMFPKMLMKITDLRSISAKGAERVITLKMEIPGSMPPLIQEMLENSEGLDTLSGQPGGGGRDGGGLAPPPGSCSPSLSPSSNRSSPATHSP
Sequence of Peroxisome proliferator-activated receptor gamma (Homo sapiens) (P37231 whole entry, looked up, the tested form may be a part): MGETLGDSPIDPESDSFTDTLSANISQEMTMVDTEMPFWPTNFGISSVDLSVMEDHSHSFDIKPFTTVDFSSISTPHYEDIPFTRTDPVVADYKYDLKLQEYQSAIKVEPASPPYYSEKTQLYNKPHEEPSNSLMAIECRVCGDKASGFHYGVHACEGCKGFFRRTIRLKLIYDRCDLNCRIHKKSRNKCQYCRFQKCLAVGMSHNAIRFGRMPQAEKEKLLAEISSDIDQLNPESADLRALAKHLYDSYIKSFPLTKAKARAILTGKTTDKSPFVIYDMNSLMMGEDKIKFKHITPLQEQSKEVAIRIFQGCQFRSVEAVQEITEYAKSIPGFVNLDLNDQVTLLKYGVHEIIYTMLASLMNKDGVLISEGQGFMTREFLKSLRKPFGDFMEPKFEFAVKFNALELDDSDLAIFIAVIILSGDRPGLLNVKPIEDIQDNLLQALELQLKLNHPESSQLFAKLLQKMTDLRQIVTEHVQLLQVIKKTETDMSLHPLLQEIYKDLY
Sequence of Oxysterols receptor LXR-beta (Homo sapiens) (P55055 whole entry, looked up, the tested form may be a part): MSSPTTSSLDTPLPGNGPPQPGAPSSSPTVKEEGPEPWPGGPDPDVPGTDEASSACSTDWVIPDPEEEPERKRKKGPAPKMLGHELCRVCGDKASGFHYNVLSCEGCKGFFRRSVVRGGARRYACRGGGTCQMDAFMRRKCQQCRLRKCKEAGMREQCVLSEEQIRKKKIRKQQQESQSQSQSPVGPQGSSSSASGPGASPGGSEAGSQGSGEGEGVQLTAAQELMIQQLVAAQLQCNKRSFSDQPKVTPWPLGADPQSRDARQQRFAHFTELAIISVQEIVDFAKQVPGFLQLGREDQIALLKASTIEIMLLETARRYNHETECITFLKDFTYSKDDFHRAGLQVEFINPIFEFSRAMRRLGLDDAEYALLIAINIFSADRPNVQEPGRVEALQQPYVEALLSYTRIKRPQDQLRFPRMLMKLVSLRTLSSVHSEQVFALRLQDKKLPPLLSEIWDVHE
Sequence of human Peroxisome Proliferator-activated Receptor alpha (PPARa), PPARA (gene 5465) (Q07869 whole entry, looked up, the tested form may be a part): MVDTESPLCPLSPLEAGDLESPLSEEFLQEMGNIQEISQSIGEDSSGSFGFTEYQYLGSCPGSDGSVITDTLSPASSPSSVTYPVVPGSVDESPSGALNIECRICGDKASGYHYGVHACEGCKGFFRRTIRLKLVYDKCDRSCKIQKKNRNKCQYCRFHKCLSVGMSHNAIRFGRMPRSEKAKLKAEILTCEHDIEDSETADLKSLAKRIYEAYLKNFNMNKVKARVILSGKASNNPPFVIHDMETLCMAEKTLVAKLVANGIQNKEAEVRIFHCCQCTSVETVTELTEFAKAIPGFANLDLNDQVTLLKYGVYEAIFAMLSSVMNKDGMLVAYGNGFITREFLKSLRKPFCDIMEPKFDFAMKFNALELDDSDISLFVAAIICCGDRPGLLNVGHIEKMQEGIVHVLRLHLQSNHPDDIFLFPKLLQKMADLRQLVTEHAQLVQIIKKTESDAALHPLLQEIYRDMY

Take `C=COCCCl`: the compound was classed as inactive in experiment [1], in experiment [2], in experiment [3], in experiment [4], in [5] and in experiment [6]. For the same compound, the result in [7] and in experiment [8] was inactive.
Consider `O=CNC(N1CCN(C(NC=O)C(Cl)(Cl)Cl)CC1)C(Cl)(Cl)Cl` (stereo unspecified), for which the outcome in [3], in [9], in experiment [4], in experiment [10], in experiment [11] and in experiment [12] was inactive. Moreover, the compound was called inactive in [13], in [7], in experiment [14], in experiment [15] and in experiment [8].
On to `O=c1c2ccccc2c(=O)c2c1cc(Cl)c1[nH]c3c([nH]c12)c(Cl)cc1c(=O)c2ccccc2c(=O)c13`, for which the result in [1], in [2], in experiment [16], in experiment [12], in experiment [5] and in [13] was inactive. Further, the call in [6], in experiment [17] and in [15] was inactive.
On to `Cc1ccc(OP(=O)(Oc2ccc(C)cc2)Oc2ccc(C)cc2)cc1` (tested in a mixture with another compound), for which the result in experiment [18], in [9], in experiment [20], in experiment [15] and in [8] was inactive. In experiment [19], the AC50 was 1.85 µM (active).
Regarding `Cc1ccccc1CCl`, the result in experiment [18], in experiment [16], in [3], in experiment [9], in experiment [10] and in experiment [11] was inactive. For the same compound, the outcome in experiment [5], in [13], in experiment [19] and in [6] was inactive.
`O=C=Nc1ccccc1`: the compound was called inactive in [18], in [2], in experiment [16], in experiment [3], in experiment [10] and in experiment [19]. Further, the result in experiment [6], in experiment [14] and in experiment [8] was inactive.
Consider `N#CCCCCC#N`, for which the result in experiment [1], in [2], in experiment [9], in experiment [10], in [7] and in [15] was inactive. The outcome in experiment [8] was inactive.
With `C#CC1(O)CCCCC1`, the compound was called inactive in experiment [18], in experiment [3], in [11], in experiment [12], in experiment [6] and in experiment [15].
